High-throughput results: PubChem BioAssay, National Center for Advancing Translational Sciences (NCATS)
HCV inh: blocks hepatitis C virus. Huh7.5.1 HCVcc-Cre infection, luciferase reporter, 44 h. Potency, µM (series often up to 41.8 µM), for inactives: at the highest dose activity change, negative = inhibition, actives largely listed as inhibitors. hit rate 3.4% among 340,000; further: potency means the concentration at half of the fitted maximal effect; on the % scale 0 is the no-effect control and ±100 the full control effect
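After 44 h co-culture of compound, cells and HCVcc-Cre (~0.5 moi), substrate is added for 15 min at room temperature and luciferase measured over 15 sec. Cells were seeded at 1,000/well and pre-cultured 4 h.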
Shiga inhibitor: inhibitors of Shiga toxin in Vero cells; Vero cells, Shiga toxin protein synthesis inhibition reporter; hit rate 9.2% among 290,000; inhibition, % at 38.7 µM; in the data active means inhibition mostly above about 28%, no sharp cut-off; inactive means mostly below about 43%; further: 0% is about no effect
AMA1 RON2 block: disrupts binding of P. falciparum AMA1 to RON2; AlphaScreen AMA1-biotinylated RON2 peptide binding; Potency, µM (doses to about 58.2 µM), for the others: at the highest dose activity change, negative = inhibition, usual class: inhibitors; hit rate 0.2% among 360,000;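 further: potency means the concentration at half of the fitted maximal effect; 0% = vehicle wells and -100% = peptide control; nearly all actives have a fitted effect of over 45% in size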
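AMA1 (3D7) with his tag at 25 nM final met compounds first, then biotinylated RON2 peptide at 25 nM; detection used donor plus acceptor beads, 10 µg/mL apiece, read by AlphaScreen after 30 min at room temperature.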
Pf growth 48h: P. falciparum growth inhibition at 48 hours (one generation). P. falciparum luciferase growth in erythrocytes, 48 h. Potency, µM (highest dose often 28.7 µM), inactives show at the highest dose activity change, negative = inhibition, usual class: inhibitors. hit rate 5.9% among 310,000. AID 504832; further: potency means the concentration at half of the fitted maximal effect; on the % scale 0 is the no-effect control and ±100 the full control effect
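In quantitative HTS format, infected erythrocytes bearing luciferase-reporter parasites were treated for a single generation at 37 C. Luminescence after adding detection reagent served as the growth measure.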
Cycloheximide cs: affects cycloheximide protein synthesis inhibition readout, counter-screen; cell reporter, cycloheximide protein synthesis inhibition counterscreen; max response, %; hit rate 12% among 300,000; in the data active means max response mostly above about 13%, no sharp cut-off; inactive means mostly below about 14%; further: read at 38.3 µM for the half of the compounds with a filed dose; 0% is about no effect
Pf growth 96h: P. falciparum growth inhibition at 96 hour, primary screen for plastid delayed-death inhibitors; hit rate 6.9% among 320,000; P. falciparum luciferase reporter growth, 96 h; Potency, µM (titrated, usually from 28.7 µM), inactives show at the top dose activity change, negative = inhibition, most hits filed as inhibitors; further: potency means the concentration at half of the fitted maximal effect; on the % scale 0 is the no-effect control and ±100 the full control effect
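P. falciparum expressing integrated firefly luciferase, in erythrocytes at 2% hematocrit, 0.05% parasitemia, incubated with compounds 96 h at 37 C, 5% CO2. Growth inhibition read as loss of luminescence; two-generation exposure targets delayed-death apicoplast inhibitors.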
Starred values were filed as active, the others as inactive; i = inactive; u = inconclusive; x = not tested or not shown; [ ] = another dose, or the depositor's remark. This is a sample that favours compounds with a hit; in the whole collection about 21% have one here. Unless noted, the call rests on the fitted dose curve; in most records, active means well fitted curve in the direction sought with a large enough effect; inconclusive means small, poorly fitted or top-dose-only effect, or another doubt; inactive means no such curve, though single readings can be large; an effect the other way counts as inactive or inconclusive.

SMILES	HCV inh	Shiga inhibitor	AMA1 RON2 block	Pf growth 48h	Cycloheximide cs	Pf growth 96h
COc1ccc(CCNC(=O)CCn2cccc2)cc1OC	u	-4.6	-13.7%	7.0%	-2.8	32.3%
CC(C)c1ccc(NC(=O)COC(=O)c2nn(C)c(=O)c3ccccc23)cc1	35.8%	x	-17.6%	x	x	x
Cc1coc2cc3oc(=O)c4c(c3cc12)CCC4	19.5%	11.5	x	16.1%	-4.9	x
O=C(NCCc1ccccc1)c1ccncc1	x	94.7*	x	123.5%	32.2*	x
CCCOc1ccc(-c2c(=O)n(OCc3ccc([N+](=O)[O-])cc3)c3ccccc3[n+]2[O-])cc1	4.3%	29.1	71.4%	13.5%	-5.6	u
COc1cc(CNC(C)(C)CO)ccc1OCC(=O)NC(C)(C)C	15.5%	19.3	-5.3%	-1.6%	-1.0	7.1%
Cc1ccc(C)c(-c2nc3ccc(N)cc3[nH]2)c1	u	32.9	11.4%	u	14.2*	-1.8%
O=C(CSc1nnc(-c2cccnc2)n1-c1ccccc1)Nc1ccccn1	-9.7%	25.3	-14.0%	15.9%	-1.0	10.4µM*
CCc1nc2ccc(C(=O)NCc3ccc(OC)cc3)cn2c1N(C)C(=O)Cc1ccccc1	x	x	-1.5%	x	x	x
Cc1nc(N/N=C/c2cccc([N+](=O)[O-])c2)cc(N2CCCCC2)n1	x	x	17.4%	x	x	x
CCOC(=O)c1c(C)nc2sc(C(=O)Nc3ccc(C(C)=O)cc3)c(N)c2c1-c1ccc(OC)cc1	u	26.0	38.3%	u	1.9	27.6%[5.75 µM]
COc1ccc(C(=O)N2CCCC(O)C2)cc1OC1CCN(C(C)C)CC1 (centres undefined)	x	-18.0	24.9%	2.3%	-1.8	-19.3%
COc1ccc(CN2C(=O)c3ccccc3C2c2nnnn2-c2ccc3c(c2)OCCO3)cc1OC (centres undefined)	x	x	-0.8%	x	x	x
CN(CC(=O)Nc1ncn[nH]1)S(=O)(=O)c1cc(Cl)ccc1Cl	0.0%	-5.6	44.7%	10.4µM*	-4.9	-1.6%
CO/N=C/c1ccc(N2CCN(C(=O)c3cccc(C(F)(F)F)c3)CC2)c([N+](=O)[O-])c1	u	-8.7	u	u	-0.4	u
Cc1ccc(NC(=O)COc2cccc(-n3cnnn3)c2)cc1[N+](=O)[O-]	u	1.0	-27.1%	u	9.6	-8.9%
Cc1ccc(S(=O)(=O)N2CCC(C(=O)OC(C)C(=O)NCc3ccccc3)CC2)cc1C (centres undefined)	17.1%	-5.0	3.4%	4.3%	-2.3	u
COc1ccc(Cc2nnc(NC(=O)Nc3ccc(C)cc3)s2)cc1OC	5.5%	43.0*	u	-2.1%[0.00184 µM]	15.3*	-1.7%
O=C(O)c1cncc(C#Cc2ccccc2)c1	13.8%	-7.1	u	18.8%	0.9	-11.5%
O=C(C1CCC(CNS(=O)(=O)c2cccc3cccnc23)CC1)N1CCCC1 (centres undefined)	-3.9%	13.9	-6.2%	-2.4%	-3.4	13.1µM*
O=C(C1c2ccccc2Oc2ccccc21)N1CCN(c2ccc(Cl)cc2)CC1	u	-15.0	-18.8%	x	-1.2	2.08µM*
N#CCCN(Cc1ccccc1)C(=O)c1nccnc1C(=O)O	-0.1%	-2.7	-20.3%	8.8%	-2.2	2.0%
CNC(=S)N1CCN(c2nc3ccccc3s2)CC1	4.2%	69.5*	8.4%	107.4%	46.3*	43.3%
OCCNCc1cc(Br)ccc1OCc1ccccc1Cl	u	-7.0	6.2%	u	-3.1	u
CC1CCC(C(C)C)C(OCC(O)CNC(C)(C)C)C1 (centres undefined)	-7.7%	-8.8	-0.1%	u	-6.5	5.22µM*
SMILES	HCV inh	Shiga inhibitor	AMA1 RON2 block	Pf growth 48h	Cycloheximide cs	Pf growth 96h
CCCN(CC1CCCO1)C(=O)CCc1nnc(-c2cc(C)on2)o1 (centres undefined)	6.9%	51.0*	10.9%	5.2%	15.8*	78.8%
COc1cc(C(=O)NCCOc2ccccc2C)c(Br)c(OC)c1OC	u	-0.3	-1.8%	-6.6%	2.4	407.3%
CC(NC(=O)CCn1ccc2cc(S(=O)(=O)N3CCCC3)ccc21)c1ccccc1 (centres undefined)	-25.7%	-9.0	7.1%	u	12.5	u
O=[N+]([O-])c1ccc(NN=Cc2ccccc2O)nc1	u	x	67.9%	x	x	x
O=C(CSc1nnc(NC(=O)C2CC2)s1)Nc1ccc(F)cc1F	x	-7.3	13.8%	5.9%	-2.4	0.8%
Cc1ccc(C)[n+](CC(=O)c2ccc(-c3ccccc3)cc2)c1	-21.5%	-6.0	-15.8%	9.28µM*	-2.1	-5.9%
O=c1c2c3c(sc2nc2n1CCCCC2)C(O)CCC3 (centres undefined)	1.1%	69.6*	3.3%	73.3%	55.5*	u
CCOC(=O)C1(CCc2ccccc2)CCN(C(=O)CCc2cnccn2)CC1	-18.3%	55.0*	-9.3%	u	23.9*	10.8%
O=C(CSCc1c(Cl)cccc1Cl)N1CCOCC1	22.0%	-4.3	21.8%	-2.9%	2.1	2.7%
CS(=O)(=O)N1N=C(c2ccc(Br)cc2)CC1c1cccs1 (centres undefined)	-21.5%	48.2*	6.4%	x	32.4*	83.4%
O=C(NC1CCCC1)c1cc(-c2ccc(F)cc2)on1	-10.4%	95.7*	-2.8%	117.1%	45.9*	123.8%
COc1ccc(NC(=O)CN(C)S(=O)(=O)c2ccc3c(c2)n(C)c(=O)c(=O)n3C)cc1	-2.2%	-6.3	2.6%	11.1%	-7.4	-29.6%
COc1cccc(C(=O)NC2=NCCS2)c1	4.0%	41.5*	19.7%	407.1%	29.3*	i
Nc1ccc2nc(-c3cc(Cl)c(N)c(Cl)c3)[nH]c2c1	11.2µM*	63.6*	u	2.94µM*	35.6*	u
CCCn1cnnc1CNC(=O)[C@H]1O[C@@H](n2cnc3c(N)ncnc32)[C@H](O)[C@@H]1O	x	x	1.9%	x	x	x
Cc1nc(Oc2ccccc2)c2ccccc2n1	3.0%	-4.0	0.6%	-12.4%	-3.0	-24.0%
COc1ccc(/C=N/NC2=NCCCCC2)cc1	3.8%	13.2	17.2%	x	10.3	40.5%
COc1ccc(N(C(C)=O)C2C=CS(=O)(=O)C2)c(OC)c1 (centres undefined)	-0.5%	27.7	0.3%	35.8%	-0.6	10.4µM*
C[C@]12c3[nH]c4cc(-c5ccco5)ccc4c3CCN1C(=O)[C@@H](CC(=O)NCc1ccco1)C[C@@H]2C(=O)N1CCOCC1	-10.3%[8.37 µM]	x	-26.0%	x	x	x
Cc1cc(OC(C)C(=O)NCc2ccccn2)c2c(C)c(C)c(=O)oc2c1 (centres undefined)	-18.6%	2.9	-1.1%	u	-2.2	u
Cc1cccc(-c2noc(C3CCCCC3)n2)c1	15.3%	198.5*	-3.0%	163.8%	54.6*	x
O=C(O)CCC(=O)c1ccc2c(c1)OCCO2	15.5%	9.8	5.6%	x	7.9	u
COc1ccc(OC)c(C=NNC(=O)c2ccccc2NS(=O)(=O)c2cccs2)c1	7.6%	x	-1.3%	x	x	x
